From the supplement of paper PMC6607015
Where a name gives a salt, the structure may show the parent alone.

Columns and labels:
Settings in all cases: compound concentration in added solution (µM; 5 µl added to 20 µl cells): 10; 18 h
A431 [1] = assay: LBPA endosome anti-LBPA integrated intensity (sum per cell), Z-score; higher = more LBPA staining
Method in brief: (§1)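 Each value is a Z-score normalised in AcuityXpress from per-cell integrated LBPA or filipin intensity, taken over the whole cell or within LBPA endosomes. Duplicate 384-well imaging plates held 5 µl of 10 µM compound solution, onto which 3,500 HeLa MZ or A431 cells in 20 µl were seeded per well. After 18 h the cells were fixed in 4% PFA, stained with 6C4 anti-LBPA antibody, filipin, propidium iodide and CellTracker green, imaged four times per well at 20× and segmented in MetaXpress.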

HeLa MZ [2] = assay: as above
Method in brief: as §1

A431 [3] = assay: whole-cell filipin (free cholesterol) integrated intensity, Z-score; higher = more cholesterol staining
Method in brief: as §1

HeLa MZ [4] = assay: as above
Method in brief: as §1

A431 [5] = assay: filipin (cholesterol) integrated intensity within LBPA endosomes, Z-score; higher = more cholesterol in LBPA endosomes
Method in brief: as §1

HeLa MZ [6] = assay: as above
Method in brief: as §1

Row | SMILES | LBPA endosome anti-LBPA integrated intensity (z-score) (A431 [1]) | LBPA endosome anti-LBPA integrated intensity (z-score) (HeLa MZ [2]) | whole-cell filipin (z-score) (A431 [3]) | whole-cell filipin (z-score) (HeLa MZ [4]) | filipin (z-score) (A431 [5]) | filipin (z-score) (HeLa MZ [6])
1 | C=C1/C(=C\C=C2/CCC[C@]3(C)[C@@H]([C@H](C)CCCC(C)C)CC[C@@H]23)C[C@@H](O)C[C@@H]1O [Alfacalcidol] | 0.0439 | -0.204 | -0.362 | -0.701 | -0.145 | -0.743
2 | CC(=O)OCC1=C(C(=O)O)N2C(=O)[C@@H](NC(=O)Cc3cccs3)[C@H]2SC1 [Cephalothin sodium salt] | -0.468 | -0.884 | -0.46 | -0.115 | -0.456 | -0.652
3 | Clc1ccc2c(c1)CCc1cccnc1C2=C1CCNCC1 [Desloratadine] | 3.93 | 2.5 | 1.63 | 0.223 | 2.69 | 2.81
4 | CC(=O)OCC(=O)NCCCOc1cccc(CN2CCCCC2)c1 [Roxatidine Acetate HCl] | -0.585 | -0.0177 | -0.731 | -0.282 | -0.524 | -0.38
5 | CCOc1nc2cccc(C(=O)O)c2n1Cc1ccc(-c2ccccc2-c2nnn[nH]2)cc1 [Candesartan] | -0.346 | 0.346 | 0.0521 | 0.386 | -0.389 | -0.218
6 | CCN(Cc1ccncc1)C(=O)C(CO)c1ccccc1 (stereo unspecified) [Tropicamide] | -0.503 | -0.535 | -0.78 | -0.974 | -0.52 | -0.592
7 | CCc1c(C)[nH]c2c1C(=O)C(CN1CCOCC1)CC2 (stereo unspecified) [Molindone hydrochloride] | -0.564 | -0.568 | -0.123 | -0.707 | -0.506 | -0.344
8 | Cc1cccc(C)c1NC(=O)C1CCCCN1C (stereo unspecified) [Mepivacaine hydrochloride] | -0.256 | 0.0426 | 0.297 | 0.327 | -0.328 | -0.202
9 | CC1=Nc2ccc(Cl)cc2S(=O)(=O)N1 [Diazoxide] | -0.529 | -1.17 | -0.801 | -0.471 | -0.542 | -0.481
10 | CC1(C)S[C@@H]2[C@H](NC(=O)Cc3ccccc3)C(=O)N2[C@H]1C(=O)O [Benzylpenicillin sodium] | -0.349 | 1.42 | -0.101 | 2.18 | -0.427 | -0.552
11 | O=C1CCC(N2C(=O)c3ccccc3C2=O)C(=O)N1 (stereo unspecified) [Thalidomide] | -0.476 | -0.403 | -0.887 | -1.09 | -0.544 | -0.68
12 | CNCCC=C1c2ccccc2CCc2ccccc21 [Nortriptyline hydrochloride] | 3.79 | 1.4 | 1.95 | 1.82 | 3.53 | 3.69
13 | CC1(C)O[C@@H]2C[C@H]3[C@@H]4C[C@H](F)C5=CC(=O)C=C[C@]5(C)[C@@]4(F)[C@@H](O)C[C@]3(C)[C@]2(C(=O)CO)O1 [Fluocinolone acetonide] | -0.172 | -0.371 | 0.258 | 0.13 | -0.163 | -0.367
14 | Cc1cn([C@H]2C=C[C@@H](CO)O2)c(=O)[nH]c1=O [Stavudine] | -0.301 | 0.24 | 0.0526 | 0.186 | -0.48 | -0.475
15 | CC(C)(O)c1ccccc1CC[C@@H](SCC1(CC(=O)O)CC1)c1cccc(/C=C/c2ccc3ccc(Cl)cc3n2)c1 [Montelukast] | -0.42 | 0.903 | -0.0363 | 0.0687 | -0.415 | -0.392
16 | CN[C@@H]1[C@@H](O[C@H]2O[C@H](CO)[C@@H](N)[C@H](O)[C@H]2O)OC2C[C@@H](N)[C@@H](O[C@H]3[C@H](O)[C@@H](O)[C@H](N)C[C@@H]3N)OC2[C@@H]1O (stereo partly specified) [Apramycin] | -0.469 | -0.358 | -0.077 | -0.329 | -0.402 | -0.523

Row | SMILES | LBPA endosome anti-LBPA integrated intensity (z-score) (A431 [1]) | LBPA endosome anti-LBPA integrated intensity (z-score) (HeLa MZ [2]) | whole-cell filipin (z-score) (A431 [3]) | whole-cell filipin (z-score) (HeLa MZ [4]) | filipin (z-score) (A431 [5]) | filipin (z-score) (HeLa MZ [6])
17 | NC(=O)N/N=C/c1ccc([N+](=O)[O-])o1 [Nitrofural] | -0.562 | -0.605 | -0.633 | -0.478 | -0.506 | -0.689
18 | CCN(CC)C(C)CN1c2ccccc2Sc2ccccc21 (stereo unspecified) [Ethopropazine hydrochloride] | 3.1 | 5.78 | 2.83 | 2.95 | 2.11 | 1.8
19 | Cn1c(=O)c2c(ncn2CC2OCCO2)n(C)c1=O [Doxofylline] | -0.341 | 0.313 | -0.207 | -0.159 | -0.416 | -0.528
20 | CC(=O)O[C@]1(C(C)=O)CC[C@H]2[C@@H]3C=C(C)C4=CC(=O)CC[C@@H]4[C@H]3CC[C@@]21C [Nomegestrol acetate] | 0.292 | 0.691 | 1.29 | 1.28 | 0.654 | 0.778
21 | C[N+](C)(C)CCCCCC[N+](C)(C)C [Hexamethonium dibromide dihydrate] | -0.482 | -1.09 | -0.483 | -0.775 | -0.514 | -0.624
22 | NC(=O)c1ccc[n+]([C@@H]2O[C@H](COP(=O)([O-])OP(=O)(O)OC[C@H]3O[C@@H](n4cnc5c(N)ncnc54)[C@H](O)[C@@H]3O)[C@@H](O)[C@H]2O)c1 [Nadide] | -0.373 | -0.766 | -0.714 | -0.46 | -0.413 | -0.768
23 | COCCCC/C(=N\OCCN)c1ccc(C(F)(F)F)cc1 [Fluvoxamine maleate] | 0.482 | 2.11 | 1.69 | 0.282 | 0.839 | 0.935
24 | CCn1cc(C(=O)O)c(=O)c2cnc(N3CCCC3)nc21 [Piromidic acid] | -0.472 | -0.684 | -0.293 | 0.123 | -0.374 | -0.418
25 | CN[C@@H]1[C@H](O[C@H]2[C@H](O[C@H]3[C@H](O)[C@@H](O)[C@H](N=C(N)N)[C@@H](O)[C@@H]3N=C(N)N)O[C@@H](C)[C@]2(O)C=O)O[C@@H](CO)[C@H](O)[C@H]1O [Streptomycin sulfate] | -0.673 | -1.38 | -0.979 | -0.78 | -0.577 | -0.576
26 | CC(CCc1ccccc1)NCC(O)c1ccc(O)c(C(N)=O)c1 (stereo unspecified) [Labetalol hydrochloride] | 0.794 | 1.06 | 1 | -0.0368 | 0.489 | 0.328
27 | CCN(CC)CCNC(=O)c1cc(Cl)c(N)cc1OC [Metoclopramide monohydrochloride] | -0.305 | 1.1 | -0.595 | -0.234 | -0.404 | 0.279
28 | CCc1c2c(nc3ccc(OC(=O)N4CCC(N5CCCCC5)CC4)cc13)-c1cc3c(c(=O)n1C2)COC(=O)[C@]3(O)CC [Irinotecan Hydrochloride] | 0.102 | 3.21 | 3.24 | 3.96 | 0.0471 | -0.0232
29 | CCCCOC(=O)c1ccc(N)cc1 [Butamben] | -0.33 | 0.449 | -0.437 | -0.221 | -0.356 | -0.552
30 | CN1[C@@H]2CC[C@H]1C[C@@H](OC(c1ccccc1)c1ccccc1)C2 [Benztropine mesylate] | 2.51 | 2.77 | 3.07 | 3.74 | 2.51 | 2.8
31 | CC[N+](CC)(CC)CCOc1cccc(OCC[N+](CC)(CC)CC)c1OCC[N+](CC)(CC)CC [Gallamine triethiodide] | -0.558 | -0.807 | -0.891 | -0.384 | -0.526 | -0.576
